Measured values reported in PubChem BioAssay (NCI).
About 83,000 compounds went through this panel and 20% of them were active in at least one assay; those are over-represented in the sample as a whole.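 Single-dose data. Exposure time 48 hours. Values below 10 considered active.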 Calls of active or inactive are those of the source.

Tested on: HL-60(TB) leukemia
Assay: NCI-60 one-dose screen, 48 h (100 = growth as untreated, 0 = no growth, -100 = all killed)
Settings: 10 µM unless noted

Row | Compound | growth
1 | CCCCn1c(=O)c(-c2cc(-c3ccc(Cl)cc3)nc(-c3ccc(Cl)cc3)c2)cc2cc(Cl)ccc21 | 100% (inactive)
2 | O=C1/C(=C/c2ccccc2)CCc2nc3ccccc3c(/C=C/c3ccc(Cl)cc3)c21 | 83.2% (inactive)
3 | Nc1nc(NC(=O)Nc2ccc(C(=O)O)cc2)nn1-c1ccc(S(N)(=O)=O)cc1 | 102% (inactive)
4 | Nc1ncn([C@@H]2O[C@H](CO)[C@@H](O)[C@H]2O)c(=O)n1 | -2.84% (active)
5 | Cn1cc(C2=C(c3cccc4ccccc34)C(=O)NC2=O)c2cc(Br)ccc21 | 107% (inactive)
6 | CCO/C=C1\SC(=S)N(c2cccc(C)c2)C1=O | 99% (inactive)
7 | O=C(CNC(=O)c1cccc2ccccc12)Nc1ccccc1Oc1ccc(O)cc1 | -13.9% [5 µM] (active)
8 | CNC(=S)NC(C)(C)C | 92.6% (inactive)
9 | CCCC(C)c1ccc(OCCCCCCN2CCNCC2)cc1 (stereo unspecified) | -44.9% (active)
10 | C#CCCCCCCC[C@@H]1OC(=O)[C@H]([C@@H](C)CC)NC(=O)[C@@H]([C@@H](C)CC)NC(=O)CC(=O)[C@@H]1C | 107% (inactive)
11 | CSc1ncc2ncn(C3OC(CO)C(O)C3O)c2n1 (stereo unspecified) | 114% (inactive)
12 | O=C1Nc2ccccc2/C1=C/c1cccn1CCCCCn1c2ccccc2c(=O)c2ccccc21 | 47.6% (inactive)
13 | CC(=O)Nc1ccc2oc(=O)ccc2c1 | 67.8% (inactive)
14 | Cc1c(C(=O)C(SC(=S)N2CCOCC2)SC(=S)N2CCOCC2)nnn1-c1ccc([N+](=O)[O-])cc1 | 91.3% (inactive)
15 | CCCCCCCCOC(=O)c1c(C)[nH]c(/C=C2\N=C(c3ccc[nH]3)C=C2OC)c1C | 4.96% (active)
16 | N#C/C(=C\c1ccc([N+](=O)[O-])s1)c1nc2cc(Br)ccc2s1 | 17.7% (inactive)
17 | c1ccc(-c2nc3nonc3nc2-c2ccccc2)cc1 | 85.3% (inactive)
18 | N=C1N=C(N)CS1 | 112% (inactive)
19 | COc1ccc(Cl)cc1C(=O)Nc1nc2ccc(Cl)cc2s1 | 103% (inactive)
20 | O=C1c2cccc3cc([N+](=O)[O-])cc(c23)C(=O)N1CCN1CCCC1 | -54.1% (active)
21 | O=C1Nc2ccccc2/C1=C/C(=N/c1nnc(-c2ccccc2)s1)c1ccccc1 | -32.9% (active)
22 | COc1ccc(Cn2cc3c(c2-c2ccccc2)CC(C)(C)c2cnoc2-3)cc1 | 16.7% (inactive)
23 | COc1cc(C2CC(=O)Nc3c2cnn3Cc2ccco2)cc2c1OCCO2 (stereo unspecified) | 25.6% (inactive)
24 | N#CSc1cc(S(N)(=O)=O)ccc1N | 81.2% (inactive)

Row | Compound | growth
25 | COc1cc(C(=O)N2CCN(C(=O)c3ccco3)CC2)c(N)cc1OCc1ccccc1 | 99.8% (inactive)
26 | CCCCOc1nc2ccc(OC)cc2cc1-c1cc(-c2ccc(Cl)cc2)nc(-c2ccc(Cl)cc2)c1 | 103% (inactive)
27 | CC1=NN(c2cccc(Cl)c2)C(=O)/C1=C\c1cn(CC(O)CN2CCCCC2)c2ccccc12 (stereo unspecified) | 25.7% (inactive)
28 | CC1=CSC2=NCCN12 | 97.1% (inactive)
29 | CC(C)C1=C[C@@]23CC[C@@H]4[C@](C)(CCC[C@@]4(C)C(=O)OCC#CCN4CCCC4)[C@H]2C[C@@H]1[C@H]1C(=O)OC(=O)[C@H]13 | 95.7% (inactive)
30 | N=C(N)c1ccc(-c2ccc(-c3ccccc3)o2)o1 | -17% (active)
31 | c1ccc(CC(NCCNC(Cc2ccccc2)c2ccccc2)c2ccccc2)cc1 (stereo unspecified) | -0.655% (active)
32 | CC[C@H]1CCC/C=C/[C@@H]2C[C@H](O)C[C@H]2[C@H](O)/C=C/C(=O)O1 | -0.414% (active)
33 | COc1ccc2nc(-c3ccc(Cl)cc3)cc(C(=O)N3N=C(c4ccc(N)cc4)CC3c3ccccc3)c2c1 (stereo unspecified) | -1.6% (active)
34 | Cn1cc(C(=O)c2nc(-c3c[nH]c4ccc(F)cc34)no2)c2cc(F)ccc21 | 70.5% (inactive)
35 | CS(=O)(=O)c1ccc(-c2cnc3ccc(-c4cccc(S(C)(=O)=O)c4)nn23)cc1 | 16.6% (inactive)
36 | Cc1ccc(OCCOCCOCCOc2ccc(C)n(O)c2=S)c(=S)n1O | 37.6% (inactive)
37 | CCc1ccccc1-n1c(-c2ccc(OC)cc2)cc(-c2ccc(OC)cc2)c(C#N)c1=O | 121% (inactive)
38 | CCc1nc(C(N)=O)c(Nc2ccc(N3CCC(N4CCN(C)CC4)CC3)c(OC)c2)nc1NC1CCOCC1 | 9.89% (active)
39 | COC(=O)c1cc(-c2ccc(Cl)c(Cl)c2)[nH]c(=O)c1C#N | 101% (inactive)
40 | C=CCN(CC=C)C(=O)[C@H](CC)[C@@H]1CC[C@@H](C)[C@@H]([C@H](C)[C@@H](O)[C@@H](C)C(=O)[C@H](CC)C2O[C@]3(C=CC(=O)[C@]4(CC[C@@](C)([C@H]5CC[C@](O)(CC)[C@H](C)O5)O4)O3)[C@H](C)C[C@@H]2C)O1 (stereo partly specified) | -25.2% (active)
41 | Cc1ccc(-n2c(C)nn3c(=O)c4c5c(sc4nc23)CN(C)CC5)cc1 | 96.7% (inactive)
42 | O=C1/C(=C/c2ccccn2)NC(=S)N1c1ccccc1Cl | 26.9% (inactive)
43 | Cc1ccc(S(=O)(=O)Nn2c3c(cc(-c4nc5ccccc5s4)c2=O)CCCCCC3)cc1 | 102% (inactive)
44 | COc1ccc(C(=O)/C=C/c2ccc(Cl)cc2)cc1S(=O)(=O)Nc1c(N)nc(SC)[nH]c1=O | 36.8% (inactive)
45 | COc1ccc(-c2nc(-c3nc4ccc(OC)cc4[nH]3)cc3c2[nH]c2ccccc23)cc1 | 34.7% (inactive)
46 | Cc1ccc(-c2nc(SCC(=O)c3ccc(C#N)cc3)[nH]c(=O)c2C#N)cc1 | 94.2% (inactive)
47 | CC1(C)CCc2cc(-c3ccn(S(=O)(=O)c4ccc(Cl)cc4)n3)ccc2O1 | 71.9% (inactive)
48 | Cn1c(C(N)=O)cc2c1-c1nc(NC3CCCCC3)ncc1CCC2 | 105% (inactive)

Row | Compound | growth
49 | C=C1C(=O)O[C@H]2[C@H]1CC/C(COC(=O)NCCc1cccc(OC)c1)=C\CC[C@@]1(C)O[C@@H]21 | 6.53% (active)
50 | CCOC(=O)c1sc(Nc2ncccn2)nc1-c1ccccn1 | 109% (inactive)
51 | COc1ccc2c(c1)C(=O)/C(=C/c1cccc(OCC(=O)c3ccc([N+](=O)[O-])cc3)c1)CO2 | -46.6% (active)
52 | CNC(=O)c1cc(Oc2ccc3nc(NC(=O)Nc4cc(C(F)(F)F)cc(C(F)(F)F)c4)sc3c2)ccn1 | -39.8% (active)
53 | CC(C)N(C(=S)SSC(=S)N(C(C)C)C(C)C)C(C)C | 122% (inactive)
54 | CS(=O)(=O)c1ccc(Nc2nc(N[C@H]3CCCC[C@H]3N)nc3cc[nH]c(=O)c23)cc1 | -16.9% (active)
55 | O=C1c2cc3c(cc2-c2c1c1ccc(F)cc1c(=O)n2C[C@H](O)[C@@H](O)[C@H](O)CO)OCO3 | -3.71% (active)
56 | Cc1cccc(NCc2cn(-c3ccc(C(=O)O)cc3)nc2-c2ccc(C(=O)O)cc2)n1 | 101% (inactive)
57 | O=C(NCCCNS(=O)(=O)c1ccc(Cl)cc1)Nc1ccc(-n2cc(-c3ccncc3)c(-c3ccc(Cl)c(O)c3)n2)cc1 | 16.3% (inactive)
58 | COc1cc(-c2nc3ccccc3s2)ccc1OCc1nc2n(n1)S(=O)(=O)c1ccccc1N2C | 79.2% (inactive)
59 | O=C(NC1CCS(=O)(=O)C1)c1ccc(C(=O)c2ccccc2)cc1 (stereo unspecified) | 191% (inactive)
60 | N#Cc1c(N)nc(Cl)c(C#N)c1C(=O)c1ccccc1 | 6.29% (active)
61 | COc1ccc2c(c1)c(-c1nc(-c3c[nH]c4ncccc34)cs1)cn2CCCN1CCCCC1 | -60.8% (active)
62 | S=c1nc2oc(-c3ccccc3)c(-c3ccccc3)c2c(/N=C\c2ccco2)[nH]1 | 87.2% (inactive)
63 | O=C1NC(=C(Cl)Cl)/C(=N\S(=O)(=O)NCc2ccccc2)N1 | 97% (inactive)
64 | CCCCn1sc(=O)n(Cc2ccc(CNC(=O)OCc3ccc4c(Br)cc(Br)c(O)c4n3)cc2)c1=O | -60.6% (active)
65 | Fc1cc2[nH]ncc2c2c3c(c(-c4cn[nH]c4)nc12)CCCC3 | -13.2% (active)
66 | COc1ccc(S(=O)(=O)NC2c3ccccc3CC2O)cc1OC (stereo unspecified) | 103% (inactive)
67 | CC1=C(C(=O)Nc2nc(-c3ccc(Cl)cc3)cs2)[C@H](c2ccc(O)cc2)NC(=O)N1 | 98.7% (inactive)
68 | COc1cc(/C=C/CO)cc(OC)c1O[C@@H]1O[C@H](CO)[C@@H](O)[C@H](O)[C@H]1O | 85.9% (inactive)
69 | COc1ccc(N(C)c2nc(Cl)nc3cnn(C)c23)cc1 | -4.95% (active)
70 | CC(C)/C=C/CC[C@](C)(O)[C@H]1CC[C@]2(C)[C@@H]1CC[C@@H]1[C@@]3(C)C/C(=C/c4cccc(C(F)(F)F)c4)C(=O)C(C)(C)[C@@H]3CC[C@]12C | 92.9% (inactive)
71 | CN(C)CN1CCN(c2ccc3nc(-c4ccc5nc(-c6ccc(C(F)(F)F)cc6)[nH]c5c4)[nH]c3c2)CC1 | 59.6% (inactive)
